High-throughput results as filed in PubChem.
Tg IFNy HTS = blocks Toxoplasma gondii growth in the presence of IFN-gamma; activity change, negative = inhibition, % (no concentration beside the values); actives 3.8% (n = 69,000); AID 1259416; Toxoplasma gondii growth in IFN-gamma-treated host cells; active compounds read low; in the data active = activity change below about -70%, passing the limit was not always enough;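 also: host cells are HeLa cells infected with Toxoplasma gondii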
* marks the source's active call; other numbers are inactive results; ! = not confirmed by another sample. The full list was thinned out, with hits kept by preference.

SMILES | Tg IFNy HTS
NC(=O)c1cc(-c2ccccc2)sc1NC(=O)c1cccs1 | -83*
Cc1cccc(C)c1NC(=O)Cn1ncc2c(N3CCN(c4ccccc4)CC3)ncnc21 | 157
Cc1oc(C2CCN(C(=O)Cc3ccccc3Cl)CC2)nc1C(=O)N1CCOCC1 | -35
CC(C)CN1C(=O)CCc2cc(NS(=O)(=O)c3ccccc3)ccc21 | -50
CC(c1ccccc1F)n1cc(C(=O)NCCN(C)C)nn1 (stereo not given) | -14
CCOc1ccc(CNc2nc(-c3nnc(-c4cccc(C)c4)o3)nc3ccccc23)cc1 | -16
Cc1cc(C)cc(NC(=O)c2nc(Nc3ccccc3)c3ccccc3n2)c1 | 5
CC(C)c1cc(N2CCOC(C(F)(F)F)C2)nc(C(F)(F)F)n1 (stereo not given) | -81*
CCCCN(C)C(=O)c1cc(-c2cnc(N3CCOCC3)nc2)cn1CC1CC1 | -67
CNC(=O)c1cc(=O)n(CC(=O)Nc2ccccc2OC)c2ccccc12 | 35
C[C@@H]1CN([C@H](C)CO)C(=O)CCCn2nncc2CO[C@@H]1CN(C)Cc1cccc2c1OCCCO2 | -58
O=C(c1ccccc1F)N1CCc2c([nH]c3ccccc23)C1c1ccc(F)cc1 (stereo not given) | 281
Cc1cccc(C(=O)N2CCC3(CC2)Nc2ccc(Cl)cc2-n2cccc23)c1 | -6
CN1CC(=O)N(c2cccc(F)c2)CC12CCN(C(=O)N1CCCC1)C2 (stereo not given) | 1
O=c1[nH]c(=O)n([C@H]2C[C@H](O)[C@@H](CO)O2)cc1F | -94*
O=C(CSCCOc1ccccc1)Nc1ccc(Cl)cc1Cl | 63
CCOc1ccccc1-c1nc(CSc2nc3c(c(=O)[nH]2)CN(CCOC)CC3)c(C)o1 | 21
O=C(CNCc1ccc(F)cc1)Nc1ccccc1N1CCOCC1 | 20
O=C1CCCN1CC1CN(CC2CCOC2)Cc2nccn2C1 (stereo not given) | 0
O=C(c1ccco1)N1CCc2ncnc(NC3CC3)c2CC1 | -86*
COc1ccc(C(=O)N(c2ccc(C(C)C)cc2)C2(C(=O)NCc3ccccc3)CCN(C(C)=O)CC2)cc1 | -96*
O=C(CN1CCC(c2ccccc2)CC1)Nc1cnn(Cc2cccc(F)c2)c1 | -14
CN1CCC(Nc2ncc3ncnc(Nc4ccc(F)c(Cl)c4)c3n2)CC1 | -30
c1ccc(-c2nc(N3CCC4(CCCO4)CC3)no2)cc1 | 292
CC(NC(=O)CCC1NC(=O)N(C2CCCCC2)C1=O)c1ccc2c(c1)CCCC2 (stereo not given) | -67
SMILES | Tg IFNy HTS
Cc1oc(-c2ccc(NC(=O)c3ccccc3C(F)(F)F)cc2)nc1Cn1cccn1 | -46
Cc1ccc(-c2nc(Cn3c(=O)c4cccnc4n(-c4ccccc4)c3=O)c(C)o2)cc1 | -3
NC(=O)N/N=C/c1ccc(Oc2ccc(F)cc2)cc1 | 19
Cc1cnc(CNC(=O)C2=NOC3(CCN(C(=O)CC(C)C)C3)C2)cn1 (stereo not given) | 10
CN(Cc1ncc[nH]1)c1nc(-c2cccnc2)nc2c1cnn2C | -6
CCC1(O)CC2CN(CCc3c([nH]c4ccccc34)C(C(=O)OC)(c3cc4c(cc3OC)N(C)C3C(O)(C(=O)OC)C(C(=O)OC)C5(CC)C=CCN6CCC43C65)C2)C1 (stereo not given) | -86*
COc1cc(/C=C/c2ccc(OC)cc2OC)cc(OC)c1 | -76*!
CCCCOc1ccc(NC(=O)CN2CCN(CC)CC2)cc1 | -38
Cn1c(Nc2ccc(C(F)(F)F)cc2)nc2cc(Oc3ccnc(-c4ncc(C(F)(F)F)[nH]4)c3)ccc21 | -73*
OCCN1CCN(CC/C=C2/c3ccccc3Sc3ccc(C(F)(F)F)cc32)CC1 | -77*
COc1cc(N2CC3COCC3(COc3ccc(C#N)cn3)C2)ncn1 (stereo not given) | -64
CC(=O)Nc1ccc2c(c1)CCc1ccccc1-2 | 24
Cc1cc(CN2Cc3ccccc3C3(CCN(c4cnccn4)CC3)C2)oc1C | 33
CC12CCC(C(=O)N(CN3CCCCCC3)C1=O)C2(C)C (stereo not given) | 5
COc1ccc(CNc2nc(SCc3ccc(Cl)cc3)nc3ccccc23)cc1 | -61
CC(=O)NC12CC3CC(C1)CC(C(=O)NC(C)CCc1ccc(F)cc1)(C3)C2 (stereo not given) | 8
CCc1noc(CCC(=O)N2CCOC(C)(C(=O)NC3CCCC3)C2)n1 (stereo not given) | -30
C=CCN(Cc1ccccc1C)C(=O)c1cccc2cnccc12 | -5
COc1ncccc1-c1cc(C)ccc1N1CCOC1=O | 6
CCOc1ccc(C2c3[nH]c4ccccc4c3CCN2C(=O)c2ccc(F)cc2)cc1 (stereo not given) | -89*
Cc1ccc(CNC(=O)c2nnn(Cc3nc(-c4ccc(C)cc4)oc3C)c2C)cc1 | -94*
O=C(NCC1CC1)C1CCC2(CCN(C(=O)c3ccccn3)CC2)O1 (stereo not given) | 2
Cc1cccc(-c2nnc(-c3nc(NCCCN4CCCC4=O)c4ccccc4n3)o2)c1 | 441
Cc1ccc(NC(=O)CN2C(=O)CCc3cc(S(=O)(=O)N4CCC(C)CC4)ccc32)cc1 | 19
CC(=O)N1CC(=O)N(c2ccccc2)CC12CCN(CC1CCOCC1)C2 (stereo not given) | -86*
CC(=O)Nc1ccc(S(=O)(=O)Nc2nc3ccccc3nc2Nc2ccc(C)cc2)cc1 | -30
O=C(CCc1cccnc1)N1CCC2(CN(Cc3ccccc3Cl)C2)C1 | -39
